Screening results as filed in PubChem.
Most compounds without a hit are left out; they make up all but 7.5% or so of the library.
TSHR antag: antagonists of human thyroid stimulating hormone receptor; P16473; TSHR-expressing cells, TSH-stimulated cAMP HTRF, 2 h; stronger effect = lower value; activity change, negative = inhibition, % at 11.5 µM; 330,000 tested, 0.2% active; AID 504810;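 active = activity change below a set negative limit, meaning inhibition stronger than a set level, cut at about -70% in these data; inconclusive = activity change between two set negative limits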
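Inhibition of cAMP made by TSHR-expressing cells under TSH stimulation (4nM final, EC80; 2 h, 37 deg C) is quantified with a one-step lysis HTRF kit, anti-cAMP cryptate versus cAMP-d2.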
VP16 counter: Gal4-VP16 reporter inhibition counter-screen | Drosophila S2 Gal4-VP16 UAS-luciferase, luminescence, 20 h | Potency, µM (doses to about 53.6 µM), without a hit: top-dose activity, negative = inhibition, usual class: inhibitors | 310,000 tested, 3.5% active;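 note: Gal4-VP16 expression switched on by copper sulfate through the metallothionein promoter; potency is the fitted concentration of half-maximal effect; nearly all actives have a fitted effect of over 50% in size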
B2AR arrestin: recruits beta-arrestin to the human beta2-adrenergic receptor. AID 492947. Potency, µM (titrated, usually from 46.1 µM), for the others: at the top dose activation, actives largely listed as activators. beta-arrestin recruitment to beta2AR, cell-based reporter. P07550. 330,000 tested, 0.02% active;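 note: potency is the fitted concentration of half-maximal effect; 0% = DMSO controls and full agonism = EC100 isoproterenol or metaproterenol; nearly all actives have a fitted effect of over 65% in size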
RORgamma inh: ROR gamma (mouse) transcription inhibition | Drosophila S2 Gal4-RORgamma UAS-luciferase reporter, 20 h | AID 2551 | Potency, µM (top dose mostly 53.6 µM), for the others: at the top dose activity change, negative = inhibition, most hits filed as inhibitors | 310,000 tested, 5.4% active; note: potency is the fitted concentration of half-maximal effect; nearly all actives have a fitted effect of over 60% in size
Target sequence (P51450 whole entry, looked up, the tested form may be a part): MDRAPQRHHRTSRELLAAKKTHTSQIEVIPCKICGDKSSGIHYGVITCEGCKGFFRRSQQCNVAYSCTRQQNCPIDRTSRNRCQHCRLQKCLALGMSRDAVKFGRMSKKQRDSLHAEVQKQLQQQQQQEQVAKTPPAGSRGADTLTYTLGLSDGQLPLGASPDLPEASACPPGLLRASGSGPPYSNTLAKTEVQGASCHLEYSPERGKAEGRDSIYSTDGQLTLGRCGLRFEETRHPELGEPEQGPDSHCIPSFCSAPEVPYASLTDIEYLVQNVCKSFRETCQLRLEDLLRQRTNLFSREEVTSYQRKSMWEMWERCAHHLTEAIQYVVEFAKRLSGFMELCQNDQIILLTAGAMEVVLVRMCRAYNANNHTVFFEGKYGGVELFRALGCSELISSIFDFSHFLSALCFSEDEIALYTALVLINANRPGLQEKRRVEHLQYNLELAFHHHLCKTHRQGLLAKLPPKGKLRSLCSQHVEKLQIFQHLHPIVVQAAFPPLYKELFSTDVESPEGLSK
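Read-out: Photinus luciferase luminescence; inhibitors lower reporter signal. Insect Schneider cells with Gal4-ROR gamma fusion under metallothionein promoter, UAS reporter; 700 uM final copper sulfate induction, 20 hr, ambient temperature.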
ELG1 DNA repair: inhibitors of ELG1-dependent DNA repair in HEK293T cells | HEK293T ELG1-luciferase reporter, luminescence, 16 h; DNA damage induced by 5-fluorouridine | Potency, µM (series often up to 46.1 µM), for the others: at the highest dose activity change, negative = inhibition, hits mostly inhibitors | 330,000 tested, 2.3% active | AID 504467; note: potency is the fitted concentration of half-maximal effect; nearly all actives have a fitted effect of over 55% in size
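DMSO vehicle served as the neutral condition. Each well held 2,000 cells given 5-fluorouridine plus compound; after 16 hr at 37 °C/5% CO2, ONE-Glo was added and luciferase measured 30 min later.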
Starred values were filed as active, the others as inactive; ? = inconclusive; nt = no result shown; [ ] = dose if it differs, or a comment. Unless noted, calls come from the whole dose curve; as a rule, active = well fitted curve in the direction sought with a large enough effect; inconclusive = small, poorly fitted or top-dose-only effect, or another doubt; inactive = no such curve, though single readings can be large; an effect the other way counts as inactive or inconclusive. Unless noted, % is set by controls: 0 for no effect and ±100 for the full control effect.

SMILES	TSHR antag	VP16 counter	B2AR arrestin	RORgamma inh	ELG1 DNA repair
CNC[C@H](O)c1ccc(OC(=O)C(C)(C)C)c(OC(=O)C(C)(C)C)c1	nt	-26.2%[17 µM]	nt	-5.7%[2.98 µM]	nt
COC(F)(F)C(Cl)Cl	nt	-3.0%	nt	7.1%	nt
O[C@H](CN1CCN(c2cccc(Cl)c2)CC1)C(c1ccccc1)c1ccccc1	nt	-4.2%	nt	?	nt
C[C@@]12C=CC(=O)C=C1CC[C@H]1[C@H]3CC[C@](O)(C(=O)CO)[C@]3(C)CC(=O)[C@@H]12	nt	0.9%[17 µM]	nt	-12.4%[16.9 µM]	nt
CCOc1ccc(C(=O)NNC2CC(=O)N(Cc3ccc(Cl)cc3)C2=O)cc1OC (stereo unspecified)	-4.9	1.26µM*	-0.1%	3.16µM*	7.4%
COc1ccc(CN2CCN(C(=O)C3CCN(S(=O)(=O)c4cccs4)CC3)CC2)c(OC)c1OC	0.3	-7.3%	0.1%	?	10.3µM*
COc1ccc(Nc2nnc(SCC(=O)/C=C3/N(C)c4ccccc4C3(C)C)s2)cc1	-14.2	?	-1.0%	-1.7%	25.9µM*
CC12CC3CC(C)(C1)CC(C(=O)NC(=S)N1CCOCC1)(C3)C2	0.6	2.82µM*	-0.8%	1.12µM*	-7.9%
COc1ncc2nc(-c3cccs3)c(=O)n(Cc3ccc(F)cc3)c2n1	nt	-6.1%	nt	-21.3%	nt
COc1ccc(NC(=O)c2cc3c(s2)CCC(C)C3)cc1S(=O)(=O)N1CCOCC1 (stereo unspecified)	-25.7	-0.5%	-1.4%	?	23.1µM*
CC(C)(C)c1cc(NC(=O)CSc2nnc(N)s2)n(-c2ccccc2)n1	3.9	-3.8%	-0.5%	?	-16.2%
COc1ccc(/C=C/C(=O)c2ccc([N+](=O)[O-])o2)cc1OC	-26.3	nt	-0.2%	nt	11.6µM*
O=C(CN(Cc1ccccc1Cl)C(=O)c1csnn1)NCc1ccccc1	5.5	-7.3%	-0.8%	-1.9%	-11.6%
CC(O)CCCCn1c(=O)c2c(ncn2C)n(C)c1=O (stereo unspecified)	nt	-4.1%	nt	9.0%	nt
CCc1cccc2c(-c3ccccc3)c3c(nc12)OCC3	nt	5.0%	nt	4.1%	nt
Cn1cc(C(=O)[C@@H]2CCc3[nH]cnc3C2)c2ccccc21	nt	-5.6%	nt	0.7%	nt
O=C(N/N=C/c1c(Cl)[nH]c2ccccc12)c1ccc2c(c1)OCCO2	5.1	-4.9%	-0.4%	-0.8%	?
CCOC(=O)c1cc(C)sc1NC(=S)Nc1ccccc1	-5.4	3.16µM*	0.0%	?	4.3%
Cc1sc2ncnc(N/N=C/c3ccc(O)cc3)c2c1C	26.6	4.47µM*	0.1%	15.8µM*	?
COc1ccc(OC)c(NC(=S)NN2CCOCC2)c1	-2.9	-8.3%[0.365 µM]	0.0%	28.2µM*	-21.9%
COc1cccc(/C=N\NC(C)=O)c1OC/C=C/c1ccccc1	9.3	11.2µM*	-3.1%	8.91µM*	20.6µM*
CCn1c(SCC(=O)N/N=C/C=C\c2ccccc2[N+](=O)[O-])nnc1-c1ccccc1	-5.5	-8.2%	-0.2%	27.6%	-1.4%
Oc1c(C(Nc2ccccn2)c2ccccn2)ccc2cccnc12 (stereo unspecified)	2.1	2.24µM*	?	1.12µM*	?
Cc1cc(C)n(-c2nc3ccccc3c(=O)n2OCC(=O)N(C)C)n1	-12.4	-9.6%	-0.4%	19.7%	-20.7%
N#C/C(=C\c1c[nH]c2ccccc12)c1nnc2n1CCCCC2	-3.7	4.7%	-0.3%	?	24.1%
S=c1[nH]nc(-c2ccc(Cl)cc2Cl)n1Cc1ccccc1	-37.3	5.62µM*	-0.4%	2.82µM*	2.0%
COC(=O)C/C=C/C(C)C(OCc1cccc(-c2ccccc2)c1)C1CCCCC1 (stereo unspecified)	nt	8.8%[10 µM]	nt	0.8%[10 µM]	nt
O=C(COc1ccccc1)N[C@@H]1c2ccccc2CC[C@H]1OCc1ccccc1	-3.6	nt	-0.5%	nt	?
